B1: uchl1_2_7519 (protein)
chain: KTVIVGVLVDMRAYDPETGREYRARHTLIGTETAIEAMVEEIRERILAFRDDVGVPVEVDLHIVSSREEVARRLEALLKEMAAELAPEGVTVRISVTVTK
B2: uchl1_2_7525 (protein)
chain: KTVFVGALLTLTSVDEETGEVYRYRRTLIGTASAIEALAREVEELVLNFRDDVGLPVDAEVHLVASDEETLRRAREAFEKMAERLAEEGITVTITSEVAR
B3: uchl1_2_7529 (protein)
chain: KTQFVGALVTMTATDPKTGKTYRARRILIGTADGIPAMMEEIEELALEFQKQTGVPVTVNVTVHVSKEEVAEEVKKKLEELKKRLAEKGITFTYEVIVHK
B4: uchl1_2_7532 (protein)
chain: ESVFVGVLVTITSRNEATGETKVARRTLIALESNIEALMEEVKELVLAFKEEHGGKTEVKIEVYATREEVAKRAREVAEKMKEELEAAGIDATVEVKLVK
B5: uchl1_2_7535 (protein)
chain: KTKFVGVLVTLTATDAETGEVKTSRRTFIGTEDSVEALADEVKDYILDYKKDSGKAVKADIKIYSTDEEVVKKLEALLKEKEPELKAAGIEVNITGEVVK
B6: uchl1_2_7533 (protein)
chain: KTVFVGVRVTITSRNPETGEVRRAVRTFIFTESSLEALTEEIRELALAFKADHGGATTVRIEAVATREEVAERLRELLERLAEELAAEGIEVEIEVTVVK
B7: uchl1_2_7524 (protein)
chain: KTVFVGALVTLEAEDKETGKVYRYRRNLIGTESAIEALAKEVKELVLNFKEAVGLPVKATVHIVASREEVLKKAVEEFEKMAKELAKEGIEVEITSELTK
B8: uchl1_2_7537 (protein)
chain: KTRFVGVKVDIEARNEETGEVFRARRTLIGTADSIPAMAEEVERLVLEFQRRTGVPVRVEVHVYASDEETARLAREEFEKMAERLRKEGIEVRVEVTVVE
B9: uchl1_2_7526 (protein)
chain: KTKFVGVLVTLTSYNEETGKTYVSRRTLILSESGIEKLSEEILELVDRFKQVNGDNIKVKIHVVSTDEEALEKAKEKVEEAKEELEKRGVEVEVEYELVK
B10: uchl1_2_7534 (protein)
chain: KTVFVGVKVTVTVTDPATGKTTTTTRTFIGTADSVDALADAVTDYILRVKADSKADVAAAVTVYSTDKAVVDRAVAALNARVPELAAAGVTVTVTGTVVK
B11: uchl1_2_7521 (protein)
chain: KAEFVGVLVDMTSTDPETGKTYRYRRNYIGTASAIPAMMAEVERDVLNFQENVGLPVDVALHIVASTEAALEAARAEAKKMAARLAAKGAKVTITGEVAK
B12: uchl1_2_7531 (protein)
chain: KKKTQFVGVLVTVRATRDGRELVARRTFIATESSIDALMAEVERYVRDFVAAAGTPARVAIRAVVSTEETGARVAAALAALAERLAPLAEEIEVTVEVRR
B13: uchl1_2_7527 (protein)
chain: KSKFVGVKVTLTAYNEETGKTYVSTRTLILSESGIENLSKEILDLVERFKQVNGDNIEVDIKAVSTDEEALEKAKKELEKAKKELEAKGVKVNITYELVK
B14: uchl1_2_7520 (protein)
chain: KARFVGVLVDMTSTDPETGKTYRSRRNYIGTESAIPAMMAEVKEDVLNFQKNVGLPVKVDLHIVADTQEALDAAKAEAEKMAAELAKEGATVTISGEVAE
B15: uchl1_2_7530 (protein)
chain: KAEFVGALLTLTARDAETGETFRSRRTLIGTADAIEALMAEIEELALRFQADVGVPVTADIHVVVSNEETAERVREALARMAERLAAEGITVNVTVTVVR
B16: uchl1_2_7536 (protein)
chain: KTKFVGARVEIEAVDPETGKRYRSRRTLIGTASAIEAMAEEVRRLVLAFKEDVKAPVTVRVTVYASDEETAAKARAAFERMAAELAAEGITVEVEVVLVK

From the supplement of paper PMC12632987 come the findings set out here.

Chain of UCHL1, P09936 (P09936 whole entry, looked up, the tested form may be a part): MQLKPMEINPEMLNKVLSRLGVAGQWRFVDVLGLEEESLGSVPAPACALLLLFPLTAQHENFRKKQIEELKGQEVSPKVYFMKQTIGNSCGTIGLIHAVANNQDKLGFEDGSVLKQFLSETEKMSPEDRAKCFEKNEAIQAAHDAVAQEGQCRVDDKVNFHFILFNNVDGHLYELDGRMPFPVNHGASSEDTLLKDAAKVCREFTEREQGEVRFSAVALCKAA

The experiment concerns the target UCHL1, P09936. As to the kind of experiment: median log2 fold change of GCK-ALFA target abundance (FLAG IP / Myc IP barcode read proportion) (log2 ratio); each designed protein is fused to an ALFA-tag nanobody in HEK293 cells to bring the named protein to FLAG-tagged glucokinase (GCK); Myc marks an untargeted standard; higher = target protein stabilised (more abundant). As to conditions: target protein: 3xFLAG-MCP-GCK-ALFA reporter; HEK293 landing pad (RPLP). In a few lines:
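Binders fused to an ALFA nanobody were recombined as a library into HEK293 landing-pad cells, which were induced with 2 μg mL^−1 doxycycline and then transfected to express a FLAG-tagged target and a Myc-tagged standard. After 48 h, circular RNA barcodes recovered by anti-FLAG and anti-Myc immunoprecipitation of lysates were reverse transcribed, amplified and sequenced. Each binder's target abundance is the median log2 ratio of FLAG to Myc barcode read proportions, from barcodes present at ≥10^−7 in both replicates, binders carrying ≥3 barcodes per replicate, a 10^−6 pseudocount and pooled replicates.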
As to B1, the “median log2 fold change” value was -0.204.

Take B2: the “median log2 fold change” value came out at 0.0632. For B3 the value was -0.784; for B4, -0.231.

As to B5, the “median log2 fold change” value is -0.112. The figure for B6 is -0.457; for B7 it is -0.455. For B8 the value was -0.302; for B9, -0.696. The figure for B10 is 0.287; for B11 it is -1.03. In the case of B12, the “median log2 fold change” value is -0.524.

Consider B13, for which the “median log2 fold change” value was -0.63. For B14 the value was -1.27. The figure for B15 is -0.378; for B16 it is -0.837.
